Only some compounds are listed: those with a hit (about 8.5% of all), similar ones and a draw of the others.
Coupling enz = inhibits coupling enzyme system, counter-screen for aldolase hits; activity change, negative = inhibition, % at 58.2 µM, hits read low; 0.67% of 290,000 active; coupling enzyme system counterscreen, AmpLite Red fluorescence; in the data active = activity change below about -30%
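Activity here indicates interference with the coupling reaction, not aldolase inhibition. Compounds at 57.5 uM final met coupling enzymes for 10 min at RT; substrate and AmpLite Red detection followed, with a 525/598 nm fluorescence read after 20 min.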
KDM4E inh = JMJD2E (human) inhibition | B2RXH2 | JMJD2E catalytic domain, FDH-coupled NADH fluorescence (FDH is formaldehyde dehydrogenase) | Potency, µM (highest dose often 57.1 µM), for the others: top-dose activity change, negative = inhibition, usual class: inhibitors | 1.6% of 230,000 active | AID 2147;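 also: potency is read from the fitted curve at half-maximal effect; 0% = wells with enzyme and -100% = buffer wells without enzyme; nearly all actives have a fitted effect of over 50% in size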
Sfp PPTase inh = inhibitors of Bacillus subtilis Sfp phosphopantetheinyl transferase; AID 1490; Biochemical Sfp PPTase activity, qHTS; Q9F4F7; Potency, µM, for the others: largest response in the series, negative = inhibition, actives largely listed as inhibitors; 3.5% of 310,000 active; active = well fitted curve in the direction sought with a large enough effect; inconclusive = small, poorly fitted or top-dose-only effect, or another doubt; inactive = no such curve, though single readings can be large; an effect the other way counts as inactive or inconclusive;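 also: the enzyme is Sfp with the accession as filed and its product quenches rhodamine fluorescence; potency is read from the fitted curve at half-maximal effect; 0% = enzyme reaction without inhibitor and -100% = no enzyme wells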
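Reaction rates are the 30-min fluorescence difference (ex 525, em 598 nm) in wells containing 15 nM Sfp, 5 uM rhodamine-CoA and 12.5 uM BHQ-2-YbbR at pH 7.6 with 10 mM MgCl2.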
NPSR antagonist = blocks cAMP signaling of the human neuropeptide S receptor | AID 1461 | CHO-NPSR cells, cAMP TR-FRET, antagonist mode | Potency, µM (doses to about 38.3 µM), for inactives: at the highest dose activity change, negative = inhibition, most hits filed as inhibitors | Q6W5P4 | 1% of 220,000 active; active = well fitted curve in the direction sought with a large enough effect; inconclusive = small, poorly fitted or top-dose-only effect, or another doubt; inactive = no such curve, though single readings can be large; an effect the other way counts as inactive or inconclusive; also: potency is read from the fitted curve at half-maximal effect; nearly all actives have a fitted effect of over 50% in size
Target sequence (Q6W5P4 whole entry, looked up): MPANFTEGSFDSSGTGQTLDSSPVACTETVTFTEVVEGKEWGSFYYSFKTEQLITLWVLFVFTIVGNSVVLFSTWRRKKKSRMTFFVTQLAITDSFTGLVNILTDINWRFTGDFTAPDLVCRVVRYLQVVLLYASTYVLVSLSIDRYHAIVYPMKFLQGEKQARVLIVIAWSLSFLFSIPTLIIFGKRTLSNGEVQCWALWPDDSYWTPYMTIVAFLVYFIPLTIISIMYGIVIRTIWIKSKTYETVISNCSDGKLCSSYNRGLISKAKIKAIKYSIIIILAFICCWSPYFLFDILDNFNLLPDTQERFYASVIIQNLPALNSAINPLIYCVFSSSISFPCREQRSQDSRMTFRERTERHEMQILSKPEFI
GoLoco inh red = inhibitors of human Gai1-RGS12 GoLoco interaction (red fluorophore) | P63096 | Gai1:RGS12 GoLoco peptide FP, rhodamine, 10 min | Potency, µM (titrated, usually from 61.6 µM), inactives show at the highest dose activity, negative = inhibition, actives largely listed as inhibitors | 0.44% of 230,000 active; active = well fitted inhibition curve with a large enough effect, not every such curve was filed as active; inactive = no such curve, though single readings can be large or run the other way; also: potency is read from the fitted curve at half-maximal effect; nearly all actives have a fitted effect of over 30% in size
Target sequence (P63096 whole entry, looked up): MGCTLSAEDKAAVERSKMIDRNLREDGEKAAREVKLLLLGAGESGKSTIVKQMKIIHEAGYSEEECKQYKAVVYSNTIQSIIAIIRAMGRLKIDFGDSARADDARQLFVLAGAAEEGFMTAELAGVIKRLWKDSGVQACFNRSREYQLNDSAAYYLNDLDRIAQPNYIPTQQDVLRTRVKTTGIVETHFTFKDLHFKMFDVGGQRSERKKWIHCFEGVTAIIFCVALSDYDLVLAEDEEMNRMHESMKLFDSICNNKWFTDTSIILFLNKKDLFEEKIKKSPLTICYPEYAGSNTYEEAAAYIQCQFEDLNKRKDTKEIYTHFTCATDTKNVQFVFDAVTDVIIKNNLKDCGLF
ALDH1A1 inh = inhibitors of human aldehyde dehydrogenase 1A1. P00352. Purified ALDH1A1, NADH fluorescence, propionaldehyde substrate. Potency, µM (highest dose often 75.3 µM), for inactives: at the top dose activity, negative = inhibition, hits mostly inhibitors. 7.3% of 220,000 active;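 also: potency is read from the fitted curve at half-maximal effect; plate controls were no enzyme wells and a reference inhibitor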
Starred values were filed as active, the others as inactive; ? = inconclusive; / = no result given; ! = a repeat was not active; [ ] = dose if it differs, or a comment. Unless noted, calls follow the shape of the dose curve; as a rule, active = well fitted inhibition curve with a large enough effect (not every such curve was filed as active); inconclusive = small, poorly fitted or top-dose-only effect, or another doubt; inactive = no such curve, though single readings can be large or run the other way. Unless noted, % is scaled to controls: 0 for no effect and ±100 for the full control effect.

SMILES	Coupling enz	KDM4E inh	Sfp PPTase inh	NPSR antagonist	GoLoco inh red	ALDH1A1 inh
CCOc1ccc(/C=C2\NC(=S)NC2=O)cc1	5.1	-4.7%	13.9%	57.9%	-1.4%	/
CCOc1ccc(NC(=O)CN(C)c2ccc(S(=O)(=O)N(C(C)C)C(C)C)cn2)cc1OCC	-0.7	0.3%	13.1%	-16.1%[46.1 µM]	0.8%	6.6%
CCOC(=O)c1sc(=NC(=O)c2cccs2)n(C)c1C	0.9	-17.3%	17.5%	3.16µM*	-4.1%	-9.9%
CC(C)N(C(=O)CSc1nc2ccccc2n1Cc1ccccc1)C(C)C	0.5	-7.2%	0.2%	?	9.0%	-1.4%
CCN1C=C(Cc2ccc(F)cc2)C2=C(C1)C(c1ccc(F)cc1)C(C#N)=C(N)O2 (configuration not stated)	-8.6	?	8.3%	10µM*	76.4%	-3.6%
C(=Nc1ccc(N2CCOCC2)cc1)c1c[nH]c2ccccc12	-21.6	?	-1.4%	-4.1%	-3.5%	/
COc1ccc2c(c1)O/C(=C\c1sccc1C)C2=O	-0.5	?	44.7µM*	13.3%	7.9%	-4.5%
COc1ccc(NC(=O)CCl)cn1	-39.8*	?	?	-7.4%	-56.6%	/
Cc1ccc2sc(N(CCCN(C)C)C(=O)CN3C(=O)c4ccccc4C3=O)nc2c1C	-1.3	-0.8%	-8.0%	-36.9%	15.8%	-9.9%
Oc1cc2c(cc1O)C(c1ccccc1)CNCC2 (configuration not stated)	-5.9	20µM*	79.4µM*!	-3.2%[46.1 µM]	-21.0%	?
CC1CCCC(NC(=O)CNC(=S)N(Cc2ccccc2)Cc2cccs2)C1C (configuration not stated)	-0.6	-2.8%	8.8%	-46.9%	4.4%	12.6µM*
COc1cc(/C=C2\SC(c3ccccc3)=NC2=O)cc(Cl)c1O	0.9	?	7.94µM*	-55.0%	157.1%	5.01µM*
CCN(CC)S(=O)(=O)c1ccc(/C=C/C(=O)OCC(=O)Nc2ccc(C(N)=O)cc2)cc1	4.3	-6.0%	15.3%	3.9%	-3.9%	4.8%
O=C1CSC(=NC2CCCCC2)N1	0.7	3.7%	-4.6%	8.0%[46.1 µM]	5.2%	7.94µM*
N#CC1=C(N)NC(=S)C(C(N)=O)C1c1ccc([N+](=O)[O-])cc1 (configuration not stated)	5.5	?	1µM*	4.5%	-4.6%	-17.2%
O=c1[nH]nc(SCCS(=O)(=O)c2ccc(F)cc2)n1-c1ccc2c(c1)OCCO2	2.8	4.3%	-5.4%	-6.3%	3.1%	20µM*
O=C(O)[C@@H]1CN[C@@H](C(=O)O)C1	/	/	-22.0%	/	1.9%	8.2%
C=CCN1C(=O)C(CC(=O)Nc2ccc(C)cc2)SC1=Nc1c(C)n(C)n(-c2ccccc2)c1=O (configuration not stated)	2.5	-1.6%	0.0%	-17.9%[46.1 µM]	1.6%	2.4%
O=C1C(NS(=O)(=O)c2ccc(Cl)cc2)=C(N2CCCCC2)C(=O)c2ccccc21	-34.3*	4.0%	-2.0%	0.6%[46.1 µM]	5.8%	8.91µM*
Cn1cccc1Cc1nnc(SCC(=O)Nc2nccs2)n1CCc1ccccc1	6.2	2.9%	79.4µM*	-19.1%	-0.7%	?
Cc1cccc(C)c1NC(=O)C(c1ccccc1)N1CCOCC1 (configuration not stated)	1.0	2.3%	36.1%	9.9%[46.1 µM]	-5.0%	7.9%
O=C(O)CCc1n[nH]c(=S)[nH]c1=O	0.4	7.6%	56.2µM*	10.6%	10.7%	?
O=C(O)c1ccc2c(c1)C(=O)N([C@H](Cc1ccc(C(F)(F)F)cc1)C(=O)O)C2=O	9.4	/	19.1%	/	/	/
O=C(O)c1cccc(S(=O)(=O)N2CCN(Cc3ccc4c(c3)OCO4)CC2)c1	5.7	/	6.8%	/	/	/
O=C(CO/N=C/c1ccccc1O)N1CCc2ccccc21	-1.2	-2.3%	8.4%	-6.5%	1.3%	10µM*
SMILES	Coupling enz	KDM4E inh	Sfp PPTase inh	NPSR antagonist	GoLoco inh red	ALDH1A1 inh
CCN1CCN(C(=O)c2oc(=O)c3ccccc3c2-c2ccc(C)cc2)CC1	0.5	4.5%	5.2%	22.8%	9.1%	?
CCC(O)CNC(=O)NC(=C(Cl)Cl)c1ccc(C)c(F)c1 (configuration not stated)	2.2	4.5%	12.4%	13.7%	2.1%	3.55µM*
COc1cc2c(cc1OC)C(C)N(C(=O)c1sc(-c3cnccn3)nc1C)CC2 (configuration not stated)	0.3	-0.6%	21.7%	-12.2%	6.8%	/
CCN(CC)C(=O)c1ccc(-c2nnc(Nc3ccc(O)cc3)c3ccccc23)cc1	0.9	/	8.4%	/	/	/
COc1cccc(CN(C)C(=O)c2[nH]c(C)c(C(C)=O)c2C)c1OC	-0.4	/	15.6%	/	/	/
COC(=O)c1ccc([C@H]2CC(=O)O2)cc1	1.2	/	6.5%	/	/	/
Cc1ccc(C(=O)N/N=C2\CCSC2)cc1[N+](=O)[O-]	-0.1	-1.3%	-25.3%	10.7%	4.5%	12.6µM*
C/C=C/c1ccc(OCCCN2C(=O)NC(C)(C)C2=O)c(OC)c1	-2.6	-6.6%	8.3%	-4.5%[46.1 µM]	3.9%	14.1µM*
Cc1cccc(-c2nnc3sc(-c4ccccc4C)nn23)c1	-0.8	-7.5%	50.1µM*	?	12.6%	-8.1%
O=C(NCc1ccco1)c1cccc(Nc2nc3ccc(Br)cc3[nH]2)c1	-1.0	-3.4%	17.6%	-12.4%[46.1 µM]	7.0%	?
Cc1cccc(-n2c(O)c(C=Nc3cccc(O)c3)c3ccccc3c2=O)n1	-2.3	-6.1%	11.3%	-4.9%	4.6%	/
COc1ccc(S(=O)(=O)N2CCN(CC(=O)Nc3cccc(F)c3)CC2)cc1	0.0	5.9%	5.9%	-9.6%[46.1 µM]	-11.9%	3.6%
CN1CCc2cc(Cl)c(O)cc2C(c2ccccc2)C1 (configuration not stated)	/	4.0%	/	-9.4%[46.1 µM]	10.0%	-4.2%
COC1=CC(=O)OC12CCCCC2	1.8	-2.4%	16.6%	-8.2%[46.1 µM]	-3.1%	2.4%
Cn1cnnc1SCC(=O)Nc1ccc2nc(SCc3cccc4ccccc34)sc2c1	-0.4	-1.0%	-3.2%	-12.6%[46.1 µM]	7.1%	14.1µM*
CCSc1nc2sc3c(c2c(=O)n1-c1ccccc1)CCN(C(C)C)C3	-0.3	/	-4.0%	/	/	/
COc1ccc(-c2cc(C(F)F)nc(-n3nc(C)cc3C)n2)cc1	-0.3	?	50.1µM*	-20.2%[46.1 µM]	-1.1%	?
c1ccc(Cn2nnc3ccccc32)cc1	-3.5	/	22.5%	/	/	/
CN1CCC(=NNc2ncnc3sc4c(c23)CCCC4)CC1	-5.2	-25.7%	10µM*	16.1%	-3.6%	?
O=C(c1ccccc1)N1CCN(c2ccc([N+](=O)[O-])c(N3CCOCC3)c2)CC1	1.3	5.9%	7.5%	-11.1%	83.7%	0.891µM*
CC(C)(Oc1ccc(Cl)cc1)C(=O)N(Cc1ccccc1)c1ccccn1	-3.9	-23.8%	-0.9%	-20.8%	-10.1%	-11.3%
COc1cc(C2CC(=O)N(c3ccc(C)cc3)C(=O)C2)cc(OC)c1OC	1.8	-4.9%	3.2%	-0.2%	6.5%	/
CCC(c1nnnn1CCc1ccccc1)N(Cc1ccco1)Cc1cc2cccc(C)c2[nH]c1=O (configuration not stated)	-1.3	-27.8%	0.9%	?	11.1%	?

Source: PubChem
